From PubChem BioAssay (NCI)
This is part of a sample that, as a whole, favours compounds with a hit. Of some 79,000 tested, about 15% had one in any assay. Active and inactive are the calls of the source. No stated cut-off is given here; in the data, active means growth inhibition above about 70%; inactive means the rest.

Experiments:
[1] = NCI Yeast Anticancer Drug Screen. Data for the rad52 strain (AID 147);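 further: 0% = growth of vehicle-treated control cultures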; conditions: S. cerevisiae rad52 mutant growth inhibition, stronger effect = higher value
Procedure, shortened: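 Here a repair-compromised yeast strain receives each compound; its growth is then quantified and normalised to vehicle-only controls.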

[2] = NCI Yeast Anticancer Drug Screen. Data for the wt1 strain (AID 149);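 further: 0% = growth of vehicle-treated wt1 cultures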; conditions: S. cerevisiae wt1 strain (SPY 50644) growth inhibition, stronger effect = higher value
Procedure, shortened: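 Compounds are added to wt1 yeast cultures. Growth is then measured. Inhibition is expressed relative to vehicle-treated controls.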

[3] = NCI Yeast Anticancer Drug Screen. Data for the rad50EPP+ strain (AID 151);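 further: 0% = growth of vehicle-treated control cultures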; conditions: S. cerevisiae rad50 mutant strain, stronger effect = higher value
Procedure, shortened: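 Read-out is yeast growth inhibition relative to vehicle; cells used were the rad50EPP+ strain.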

[4] = NCI Yeast Anticancer Drug Screen. Data for the mgt1 strain (AID 153); conditions: S. cerevisiae mgt1 mutant growth inhibition, stronger effect = higher value
Procedure, shortened: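 Measured: inhibition of mgt1 yeast growth by compound, normalized to vehicle-treated cultures.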

[5] = NCI Yeast Anticancer Drug Screen. Data for the rad50 strain (AID 155);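 further: 0% = growth of vehicle-only cultures of the same strain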; conditions: S. cerevisiae rad50 strain growth inhibition, stronger effect = higher value
Procedure, shortened: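 Inhibition values express reduced yeast growth in compound-treated cultures relative to vehicle-treated controls.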

[6] = NCI Yeast Anticancer Drug Screen. Data for the mec2-1 strain (AID 157); conditions: S. cerevisiae mec2-1 strain, stronger effect = higher value
Procedure, shortened: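 Using mec2-1 yeast: add compound, measure growth, express inhibition versus vehicle-treated cultures.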

[7] = NCI Yeast Anticancer Drug Screen. Data for the rad14 strain (AID 159);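 further: 0% = growth of vehicle-treated control cultures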; conditions: S. cerevisiae rad14 strain growth inhibition, stronger effect = higher value
Procedure, shortened: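 A mutant yeast strain defective in DNA damage repair is treated with compound; inhibition of its growth is scored against untreated, vehicle-exposed cultures.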

[8] = NCI Yeast Anticancer Drug Screen. Data for the sgs1 mgt1 strain (AID 161);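 further: 0% = growth of cultures given vehicle only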; conditions: S. cerevisiae sgs1 mgt1 strain, stronger effect = higher value
Procedure, shortened: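 Percent growth inhibition was derived by comparing compound-exposed mutant yeast with vehicle-exposed cultures. The strain carries alterations in DNA damage repair.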

[9] = NCI Yeast Anticancer Drug Screen. Data for the CLN2oe strain (AID 163);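 further: 0% = growth of vehicle-only control cultures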; conditions: S. cerevisiae CLN2oe strain, stronger effect = higher value
Procedure, shortened: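 Whole-cell yeast growth assay. A strain engineered for altered cell-cycle control received compound, and inhibition relative to vehicle-treated cultures was recorded.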

[10] = NCI Yeast Anticancer Drug Screen. Data for the cln2 rad14 strain (AID 165);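 further: 0% = growth equal to vehicle treated cultures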; conditions: S. cerevisiae cln2 rad14 strain, stronger effect = higher value
Procedure, shortened: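 Yeast strain cln2 rad14, bearing defects in cell cycle control and DNA repair, serves as the test system; values reflect growth inhibition compared with vehicle.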

[11] = NCI Yeast Anticancer Drug Screen. Data for the bub3 strain (AID 167); conditions: S. cerevisiae bub3 mutant strain, stronger effect = higher value
Procedure, shortened: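 Steps: expose the mutant yeast strain to compound; grow alongside vehicle-treated cultures; measure growth; express inhibition against the vehicle cultures.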

[12] = NCI Yeast Anticancer Drug Screen. Data for the wt2 strain (AID 169);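 further: 0% = growth of vehicle-treated yeast cultures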; conditions: S. cerevisiae wt2 strain growth inhibition, stronger effect = higher value
Procedure, shortened: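 Treated yeast vs. vehicle-treated yeast: growth inhibition determined.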

[13] = NCI Yeast Anticancer Drug Screen. Data for the mlh1 strain (AID 171);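 further: 0% = growth of vehicle-treated control cultures of the same strain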; conditions: S. cerevisiae mlh1 strain growth inhibition, stronger effect = higher value
Procedure, shortened: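 A yeast strain with a defined genetic lesion serves as the test organism. Cultures receive compound or vehicle, and growth is measured.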

[14] = NCI Yeast Anticancer Drug Screen. Data for the sgs1 strain (AID 173);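 further: 0% = growth of vehicle-only control cultures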; conditions: S. cerevisiae sgs1 mutant, stronger effect = higher value
Procedure, shortened: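 A genetically defined yeast mutant is incubated with the test compound, and its growth is compared to that of the same strain given vehicle.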

[15] = NCI Yeast Anticancer Drug Screen. Data for the mlh1 rad18 strain (AID 175); conditions: S. cerevisiae mlh1 rad18 strain growth inhibition, stronger effect = higher value
Procedure, shortened: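 Steps: expose repair-defective yeast to compound; measure growth; express inhibition against vehicle-treated controls.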

[16] = NCI Yeast Anticancer Drug Screen. Data for the rad18 strain (AID 177); conditions: S. cerevisiae rad18 mutant growth inhibition, stronger effect = higher value
Procedure, shortened: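 Measured value is growth inhibition of a yeast strain bearing a DNA repair alteration, referenced to vehicle-treated cells.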

[17] = at 5.0 µM (retest, dose inferred, filed as 0.5)
[18] = at 50.0 µM (retest, dose inferred, filed as 5.0)

Measured: growth inhibition

CCC(C)NC1=NCC(C)S1 (stereo unspecified)
active: [11]; [18] 98%
inactive: [1]; at 1.2 µM -9% | [1]; at 3.7 µM -12% | [1]; at 11.0 µM -12% | [1]; at 33.0 µM -29% | [1]; at 100.0 µM -17% | [2]; at 1.2 µM -22% | [2]; at 3.7 µM -14% | [2]; at 11.0 µM -24% | [2]; at 33.0 µM -34% | [2]; at 100.0 µM -28% | [3]; at 1.2 µM -40% | [3]; at 3.7 µM -38% | [3]; at 11.0 µM -27% | [3]; at 33.0 µM -37% | [3]; at 100.0 µM -75% | [4]; at 1.2 µM -18% | [4]; at 3.7 µM -15% | [4]; at 11.0 µM -13% | [4]; at 33.0 µM -19% | [4]; at 100.0 µM -25% | [5]; at 1.2 µM -29% | [5]; at 3.7 µM -20% | [5]; [17] 44% | [5]; at 11.0 µM -32% | [5]; at 33.0 µM -34% | [5]; [18] 41% | [5]; at 50.0 µM 64.1% | [5]; at 100.0 µM -33% | [6]; at 1.2 µM -40% | [6]; at 3.7 µM -48% | [6]; [17] 42% | [6]; at 11.0 µM -63% | [6]; at 33.0 µM -51% | [6]; [18] 36% | [6]; at 50.0 µM 28.9% | [6]; at 100.0 µM -39% | [7]; at 1.2 µM -17% | [7]; at 3.7 µM -15% | [7]; at 11.0 µM -22% | [7]; at 33.0 µM -21% | [7]; at 100.0 µM -25% | [8]; [17] -9% | [8]; [18] 30% | [8]; at 50.0 µM 58.2% | [9]; at 1.2 µM -5% | [9]; at 3.7 µM 1% | [9]; at 11.0 µM -9% | [9]; at 33.0 µM 0% | [9]; at 100.0 µM -8% | [10]; [17] 44% | [10]; [18] 49% | [10]; at 50.0 µM 65.7% | [11]; at 1.2 µM -6% | [11]; at 3.7 µM -9% | [11]; [17] 19% | [11]; at 11.0 µM -8% | [11]; at 33.0 µM -16% | [11]; at 50.0 µM 57.7% | [11]; at 100.0 µM -17% | [12]; at 1.2 µM -20% | [12]; at 3.7 µM -21% | [12]; at 11.0 µM -28% | [12]; at 33.0 µM -26% | [12]; at 100.0 µM -22% | [13]; at 1.2 µM -27% | [13]; at 3.7 µM -27% | [13]; at 11.0 µM -22% | [13]; at 33.0 µM -36% | [13]; at 100.0 µM -42% | [14]; at 1.2 µM -26% | [14]; at 3.7 µM -21% | [14]; at 11.0 µM -16% | [14]; at 33.0 µM -38% | [14]; at 100.0 µM -29% | [15]; [17] 47% | [15]; [18] 27% | [15]; at 50.0 µM 62.6% | [16]; at 1.2 µM -12% | [16]; at 3.7 µM 0% | [16]; at 11.0 µM -6% | [16]; at 33.0 µM -26% | [16]; at 100.0 µM -32%

CN(C)/C=C/c1nnc([N+](=O)[O-])s1
active: [1]; at 100.0 µM 98% | [2]; at 100.0 µM 98% | [3]; at 100.0 µM 96% | [4]; at 100.0 µM 98% | [5]; at 33.0 µM 94% | [5]; [18] 90% | [5]; at 50.0 µM 95% | [5]; at 100.0 µM 97% | [6]; at 50.0 µM 76.2% | [6]; at 100.0 µM 90% | [7]; at 33.0 µM 79% | [7]; at 100.0 µM 99% | [8]; [18] 80% | [8]; at 50.0 µM 94% | [9]; at 100.0 µM 97% | [11]; [18] 77% | [11]; at 50.0 µM 96% | [11]; at 100.0 µM 98% | [12]; at 100.0 µM 98% | [13]; at 100.0 µM 99% | [14]; at 100.0 µM 98% | [15]; [18] 77% | [15]; at 50.0 µM 89.8% | [16]; at 100.0 µM 97%
inactive: [1]; at 1.2 µM -2% | [1]; at 3.7 µM -3% | [1]; at 11.0 µM 5% | [1]; at 33.0 µM 28% | [2]; at 1.2 µM -7% | [2]; at 3.7 µM -8% | [2]; at 11.0 µM -10% | [2]; at 33.0 µM -1% | [3]; at 1.2 µM 1% | [3]; at 3.7 µM 12% | [3]; at 11.0 µM 35% | [3]; at 33.0 µM 65% | [4]; at 1.2 µM -7% | [4]; at 3.7 µM -5% | [4]; at 11.0 µM -5% | [4]; at 33.0 µM -5% | [5]; at 1.2 µM -8% | [5]; at 3.7 µM -3% | [5]; [17] -144% | [5]; at 11.0 µM 49% | [6]; at 1.2 µM 4% | [6]; at 3.7 µM 0% | [6]; [17] -48% | [6]; at 11.0 µM -6% | [6]; at 33.0 µM 1% | [6]; [18] 4% | [7]; at 1.2 µM -4% | [7]; at 3.7 µM 2% | [7]; at 11.0 µM 28% | [8]; [17] -63% | [9]; at 1.2 µM -2% | [9]; at 3.7 µM -3% | [9]; at 11.0 µM -2% | [9]; at 33.0 µM 9% | [10]; [17] -63% | [10]; [18] -23% | [10]; at 50.0 µM 28.6% | [11]; at 1.2 µM -5% | [11]; at 3.7 µM -2% | [11]; [17] -65% | [11]; at 11.0 µM -3% | [11]; at 33.0 µM 6% | [12]; at 1.2 µM -1% | [12]; at 3.7 µM -1% | [12]; at 11.0 µM -2% | [12]; at 33.0 µM 7% | [13]; at 1.2 µM 5% | [13]; at 3.7 µM -8% | [13]; at 11.0 µM -1% | [13]; at 33.0 µM 41% | [14]; at 1.2 µM -2% | [14]; at 3.7 µM -4% | [14]; at 11.0 µM -1% | [14]; at 33.0 µM 24% | [15]; [17] -115% | [16]; at 1.2 µM 0% | [16]; at 3.7 µM 5% | [16]; at 11.0 µM 21% | [16]; at 33.0 µM 56%
